# CYP2C9 act: increases human cytochrome P450 2C9 activity; recombinant CYP2C9, luciferin-H conversion, luminescence; active compounds read high; factor 1 = untreated enzyme, 0 = blocked; 96,000 compounds, 1.4% hits; activation factor at 5 µM; AID 1024;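 active = activation factor of 2 or more for CYP2C9 at a 5 µM dose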;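 also: 0 = sulfaphenazole-blocked wells and 1 = vehicle-only wells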
# CYP2C9 inh: inhibitors of human CYP2C9; inhibition, % at 5 µM; P11712; 96,000 compounds, 20% hits; CYP2C9 Supersomes, luciferin-H conversion, luminescence;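 active = blocking of liver enzyme CYP2C9 beyond about 50% at 5 µM, limit read from the data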
# PTK2B oligo ant: blocks oligomerization of human Pyk2 in cells; Q14289; 99,000 compounds, 0.83% hits; Q293 cells, Pyk2 FERM NanoBiT luminescence; active compounds read low; z-score (the deposit names both 25 µM and 10 µM);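 active = Z-score of -3 or lower, scaled per plate to the spread of control and sample wells; inactive = z-score above -3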;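 also: negative z-score means lost luminescence so less FERM oligomerization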
# Target sequence (Q14289 whole entry, looked up): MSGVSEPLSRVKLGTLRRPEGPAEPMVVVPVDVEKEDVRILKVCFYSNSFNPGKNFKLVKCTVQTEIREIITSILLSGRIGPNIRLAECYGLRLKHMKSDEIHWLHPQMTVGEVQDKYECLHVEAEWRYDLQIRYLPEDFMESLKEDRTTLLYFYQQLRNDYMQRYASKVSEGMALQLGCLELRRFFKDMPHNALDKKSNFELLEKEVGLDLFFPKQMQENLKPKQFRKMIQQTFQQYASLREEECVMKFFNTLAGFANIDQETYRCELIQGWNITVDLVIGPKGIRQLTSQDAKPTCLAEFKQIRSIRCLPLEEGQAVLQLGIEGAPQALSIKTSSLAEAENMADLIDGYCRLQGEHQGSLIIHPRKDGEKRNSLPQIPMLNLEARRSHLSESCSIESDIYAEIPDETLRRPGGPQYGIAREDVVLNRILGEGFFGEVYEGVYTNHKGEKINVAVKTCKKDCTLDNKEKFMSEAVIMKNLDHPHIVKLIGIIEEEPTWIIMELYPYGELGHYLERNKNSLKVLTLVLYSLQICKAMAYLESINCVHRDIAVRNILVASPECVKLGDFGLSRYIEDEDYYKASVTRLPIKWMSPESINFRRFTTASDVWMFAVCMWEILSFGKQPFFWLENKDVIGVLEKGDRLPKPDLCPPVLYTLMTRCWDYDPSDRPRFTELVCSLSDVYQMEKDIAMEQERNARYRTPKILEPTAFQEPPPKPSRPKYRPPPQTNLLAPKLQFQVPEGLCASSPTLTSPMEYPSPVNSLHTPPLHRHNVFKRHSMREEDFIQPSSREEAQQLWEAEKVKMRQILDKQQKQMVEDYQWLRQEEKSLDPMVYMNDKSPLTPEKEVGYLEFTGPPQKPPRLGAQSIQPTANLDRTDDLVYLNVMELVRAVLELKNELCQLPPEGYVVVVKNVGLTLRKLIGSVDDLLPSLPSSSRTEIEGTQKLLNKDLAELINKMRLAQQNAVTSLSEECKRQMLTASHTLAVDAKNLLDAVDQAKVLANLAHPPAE
# CYP2C19 inhib: human CYP2C19 inhibition. P33261. CYP2C19 Supersomes, luciferin-H EGE luminescence, 30 min. inhibition, % at 5 µM. 96,000 compounds, 21% hits;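 active = CYP2C19 inhibition above a set limit at 5 µM in the primary screen, cut at about 50% in these data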;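 also: plate controls were negative control wells for no effect and 2.5 mM tranylcypromine positive control for full effect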
# CYP2C19 act: cytochrome P450 2C19 (human) activation | P33261 | recombinant CYP2C19, luciferin-H EGE luminescence; active compounds read high; 0 = fully inhibited enzyme, 1 = untreated enzyme | activation factor at 5 µM | 96,000 tested, under 10 active | AID 1025;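 active = activation factor of at least 2 at 5 µM in the primary screen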;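 also: 0 = wells with 2.5 mM tranylcypromine and 1 = vehicle-only wells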
# Numbers without * were called inactive; / = no result given. The list is not random: actives were taken first. Their share in the collection is about 28%.
SMILES,CYP2C9 act,CYP2C9 inh,PTK2B oligo ant,CYP2C19 inhib,CYP2C19 act
Cc1nc(-c2coc3cc(OCC(=O)O)ccc3c2=O)cs1,1.1,-5.1,1.68,46.7,0.5
CCOC(=O)c1cc(-c2ccccc2)sc1N,/,/,0.57,/,/
COC(=O)NCc1cccc(CNC(=O)OC)c1,1,3.0,1.01,4.7,1
CS(=O)(=O)N(CC(=O)N1CCC(C(N)=O)CC1)c1ccc(Oc2ccccc2)cc1,1,2.9,-0.29,-9.5,1.1
Cc1nn(Cc2ccccc2)c(N)c1-c1ccccc1,0.8,20.7,-0.99,63.2*,0.4
CC1CCN(S(=O)(=O)c2ccc(S(=O)(=O)NCC(=O)C(C)(C)C)cc2)CC1,0.8,15.0,0.76,14.6,0.9
CC1CCN(S(=O)(=O)c2cn(CC(=O)N3CCN(C)CC3)c(=O)c3ccccc23)CC1,0.7,31.3,-0.36,14.9,0.9
CC(=O)NCC(=O)OCC(=O)c1ccc2ccccc2c1,1,3.1,1.1,-2.5,1
Cc1ccc(CSCC(=O)N/N=C/c2sccc2C)cc1,0.6,40.3,2.23,83.2*,0.2
CCOC(=O)CC(=O)CSc1nc(-c2cccnc2)ccc1C#N,0.7,34.1,-0.54,30.5,0.7
O=C(Nc1ccc2c(c1)OCO2)c1ccccc1SCC(=O)N1CCCC1,0.9,10.4,0.67,44.7,0.6
CCC(=O)Nc1cc(C(=O)OC(C(=O)c2ccc(C)c(C)c2)c2ccccc2)ccc1C (stereo not drawn),0.4,57.6*,-1.73,39.5,0.6
Cc1ccc(S(=O)(=O)NCCC(=O)Nc2ccc3c(c2)OCO3)cc1,0.1,94.8*,0.85,84.5*,0.2
CCCn1c(SCC(=O)Nc2nnc(-c3ccccc3)s2)nnc1-c1ccccn1,0.3,71.4*,-0.12,72.6*,0.3
COc1ccc(C)cc1S(=O)(=O)N(CC(=O)Nc1cccc([N+](=O)[O-])c1)c1ccc(C)c(C)c1,/,/,-0.25,/,/
COc1ccc(NC(=O)CCS(=O)(=O)c2cccc3nonc23)c(OC)c1,0.9,8.0,-0.23,44.5,0.6
COc1ccccc1NC(=O)C1=C(C)Nc2nc(CCCO)nn2C1c1ccc2c(c1)OCO2 (stereo not drawn),0.4,59.4*,0.14,39.5,0.6
COc1ccc(N=c2oc3cc(O)ccc3cc2C(=O)NCC2CCCO2)c(OC)c1 (stereo not drawn),0.8,22.8,-2.6,3.0,1
O=C(CSc1nc(-c2ccccc2)nn1C(=O)c1ccccc1)Nc1cccc([N+](=O)[O-])c1,0.3,67.5*,-1.07,41.9,0.6
Cn1nnc(NC(=O)C(c2ccccc2)c2ccccc2)n1,0.2,84.4*,0.84,41.0,0.6
COc1ccc(S(=O)(=O)N(C)c2c(C)n(C)n(-c3ccccc3)c2=O)cc1OC,1,0.2,0.58,71.3*,0.3
CC(=O)NCCSC(=O)c1ccc(F)cc1,1,0.6,-0.16,2.5,1
Cc1ccc(S(=O)(=O)Cc2ccc(C(=O)N3CCN(Cc4ccccc4)CC3)o2)cc1,0.1,92.0*,/,41.3,0.6
CCOC(=O)c1c(C(=O)OCC)c(C)n(N2C(=O)CSC2=S)c1C,0.5,53.0*,0.03,43.7,0.6
CCOc1ccc(S(=O)(=O)Nc2cc(OC)ccc2OC)cc1,0.4,55.2*,-0.59,100.0*,0
SMILES,CYP2C9 act,CYP2C9 inh,PTK2B oligo ant,CYP2C19 inhib,CYP2C19 act
CCOC(=O)C1CN(S(=O)(=O)c2cccc(C(F)(F)F)c2)c2cc(CC(=O)OC)ccc2O1 (stereo not drawn),0.4,59.9*,-0.07,78.7*,0.2
O=S(=O)(c1ccc(Br)s1)N1CCC(Cc2ccccc2)CC1,0.4,55.6*,-1.24,11.5,0.9
COc1ccc2[nH]c(=O)c(CN(CCc3ccccc3)Cc3nnnn3CC3CCCO3)cc2c1 (stereo not drawn),0.9,14.5,0.82,67.8*,0.3
Cc1oc2cc(O)ccc2c(=O)c1Oc1ccccc1Br,1.6,-60.5,/,27.2,0.7
OC(CNCCc1ccccc1)c1ccccc1 (stereo not drawn),1,-0.5,0.51,66.9*,0.3
CN(C)S(=O)(=O)N1CCC(Cc2ccccc2)CC1,/,/,2.49,/,/
O=C(CN1C(=O)c2cccc3cccc1c23)NCc1ccccn1,2.8*,-175.5,-0.14,7.5,0.9
COc1ccccc1NC(=O)Oc1ccc(C(C)=O)cc1,1.2,-16.7,-0.51,16.8,0.8
O=C(CSc1nnc(-c2cccnc2)n1-c1ccccc1)N1CCN(c2ccc(F)cc2)CC1,0.4,63.7*,0.65,92.0*,0.1
CN(C)CCNC(=O)c1ccccc1,0.9,5.0,0.8,-10.6,1.1
COc1ccc(N=c2oc3cc(O)ccc3cc2C(=O)NCC2CCCO2)cc1 (stereo not drawn),0.5,52.0*,-2.5,14.2,0.9
COc1cc(NS(=O)(=O)c2cc(C)ccc2OC)c(OC)cc1Cl,0.7,28.2,-1.41,67.2*,0.3
O=C1c2ccccc2N2C(=O)c3ccccc3C2N1Cc1ccco1 (stereo not drawn),0.5,49.4,-1.27,5.0,0.9
CCC(C)(C)n1nnnc1CN1CCN(c2nc3cc(OC)ccc3cc2C#N)CC1,0.9,5.4,-0.25,30.4,0.7
O=C(CSc1nnc(-c2ccc3c(c2)OCO3)n1-c1ccccc1)c1ccccc1,/,/,0.79,/,/
Cc1cccc(C)c1N1CCN(c2ccc3nnc(C(F)(F)F)n3n2)CC1,0.1,88.7*,-2.23,63.5*,0.4
Cc1ccc(SCCNS(=O)(=O)c2ccc(F)cc2)cc1,0.1,88.3*,0.59,95.7*,0
c1ccc2c3c(cc(N4CCOCC4)c2c1)OC1(N2CCOCC2)CCCCC1O3 (stereo not drawn),0.2,79.5*,-0.25,95.1*,0
CCC(C)(C)NC(=O)C(c1ccncc1)N(Cc1ccc(C)cc1)C(=O)c1csnn1 (stereo not drawn),/,/,0.39,/,/
O=C(Cc1ccccc1)NCC(=O)N1CCCCCC1,0.9,11.3,0.49,23.9,0.8
Cc1ccc(-c2cc(C(=O)Nc3ccc4c(c3)OCCO4)c3ccccc3n2)cc1,0.2,76.2*,-1.79,23.2,0.8
COCCNC(=O)c1ccc(-n2c(SCc3cc(F)ccc3F)nc3ccccc3c2=O)cc1,/,/,0.47,/,/
O=S1(=O)N=C(Oc2ccccc2)c2ccccc21,1,1.9,0.02,2.3,1
CCOC(=O)CSc1nc2ccsc2c(=O)n1C1CCN(C(=O)OCC)CC1,0.4,61.5*,-0.04,42.1,0.6
COc1cccc(N2CCN(C(=S)NCc3ccco3)CC2)c1,0.3,67.5*,1.82,53.0*,0.5
CCc1cccc(C)c1NC(=O)C(c1ccccc1)N1CCC1=O (stereo not drawn),1.1,-8.6,-0.21,-14.6,1.1
COc1ccc(-n2c(Cc3cccn3C)nnc2SCC(=O)Nc2nccs2)cc1,0.4,58.3*,/,78.1*,0.2
O=C(Oc1ccc(-c2nnco2)cc1)N1CCOCC1,/,/,0.21,/,/
CCCCC(C(=O)NC(C)(C)C)N(Cc1ccco1)C(=O)c1snc(C(N)=O)c1N (stereo not drawn),0.3,70.2*,-0.43,57.9*,0.4
